Measured potencies and affinities stand elsewhere. Activity calls are given as the source filed them. The rule behind the calls is not given here.
assay: mammalian cell viability reduction – secondary assay, cytotoxicity control for West Nile virus antiviral project, dose response (AID 1650); settings: Mammalian host cell viability, cytotoxicity counter-screen; series mostly up to 10 µM

| Compound | outcome |
| --- | --- |
| CC1CCN(CCc2nc3cc(NC(=O)COc4ccc(Cl)cc4)ccc3n2C)CC1 | inactive |
| O=C(CCN1C(=O)/C(=C/c2ccccc2)SC1=S)NCCc1ccc(O)cc1 | inactive |
| CN(C)CCNc1oc(COc2ccc(-c3ccccc3)cc2)nc1C#N | inactive |
| CCN(CC)CCC(c1cc(OC)c(OC)c(OC)c1)c1c(OC)cc(OC)c2c(-c3ccccc3)cc(=O)oc12 (centres undefined) | inactive |
| O=C(/C=C/c1ccc2c(c1)OCO2)Nc1ccc(Cl)cn1 | inactive |
| CCCCCCc1c(C)nc(-n2[nH]c(C)c(CCO)c2=O)[nH]c1=O | inactive |
| Cc1cc(C)c(CSc2ncc(-c3ccc([N+](=O)[O-])cc3)[nH]2)c(C)c1 | inactive |
| O=C(NCCOc1ccccc1Cl)c1ncn[nH]1 | inactive |
| Cc1ccccc1C(=O)c1cccn1CC(=O)NCCN1CCN(c2cccc(C)c2C)CC1 | inactive |
| N=C1C(c2nc(-c3ccc(Cl)cc3)cs2)=C(O)CN1CCCN1CCOCC1 | inactive |
| CN1CCCC1CCNc1ccc2c(=O)c3ccccc3oc2c1 (centres undefined) | inactive |
| CCOc1ccc(/C=C/c2nc(C#N)c(NCCCN(C)C)o2)cc1 | inactive |
| Cc1ccc(NC2=C/C(=N/S(=O)(=O)c3cccs3)c3ccccc3C2=O)cc1 | inactive |
| CCN1CCN(c2ncc(C(=O)Nc3cc(Cl)c(OC)cc3OC)c3ccccc23)CC1 | inactive |
| CCCCCn1c(N2CCC(Cc3ccccc3)CC2)nc2c1c(=O)[nH]c(=O)n2C | inactive |
| CCn1nc(C)c(CN2CCC(C(=O)Nc3cccc(-c4cccc(F)c4)c3)CC2)c1C | inactive |
| Cc1nn(CC(=O)NCc2ccc(OC(C)C)cc2)c(=O)c2cc(-c3ccccc3)nn12 | inactive |
| COc1cccc(/C=N/NC(=O)c2cc(-c3cccn3C)n[nH]2)c1O | inactive |
| COc1ccc(C2c3ccc4ccccc4c3Oc3ncn(CCO)c(=N)c32)cc1OC (centres undefined) | inactive |
| COc1ccccc1CN1CCC(CNS(=O)(=O)c2cc(-c3onc(C)c3C)ccc2OC)CC1 | inactive |

| Compound | outcome |
| --- | --- |
| COc1cc(CNC(C)(C)CO)cc(Br)c1OCc1ccc(Cl)cc1Cl | inactive |
| COc1ccc(-c2ccc(C#N)c(SCC(=O)Nc3sc4c(c3C#N)CCC4)n2)cc1OC | inactive |
| Cc1ccc(C)c(N2CCN(CCCNC(=O)CCC(=O)N3CCOc4ccc(Cl)cc43)CC2)c1 | inactive |
| CCN1C/C(=C/c2ccc(N3CCOCC3)cc2)C(=O)/C(=C/c2ccc(N3CCOCC3)cc2)C1 | inactive |
| COC(=O)c1ccc(NC(=O)CC2C(=O)N(C)C(=S)N2Cc2ccc(S(N)(=O)=O)cc2)cc1 (centres undefined) | inactive |
| CC(C)c1ccc(-c2cc(C(=O)NN3CCN(C)CC3)c3ccccc3n2)cc1 | inactive |
| C/C(=N\OC(=O)c1ccc(F)cc1)c1nccs1 | inactive |
| COc1ccc(C2Nc3ccc4ccccc4c3-c3c2c(=O)oc2ccccc32)cc1 (centres undefined) | inactive |
| O=[N+]([O-])c1ccc(COc2ccc(-c3[nH]ncc3-c3ccc(Cl)cc3)c(O)c2)cc1 | inactive |
| COc1ccc(/C=C2\SC(=S)N(CCC(=O)NCCc3ccc(O)cc3)C2=O)cc1 | inactive |
| Cc1cccc(/C=C2/Sc3ccc(C(=O)NCCCN4CCOCC4)cc3NC2=O)c1 | inactive |
| CCN(CC)CCNc1ncnc2c1sc1nc(N3CCCC3)c3c(c12)CC(C)(C)OC3 | inactive |
| COc1ccc(CNCCC(c2ccc(OC(C)C)cc2)c2ccccc2OC)cc1OC (centres undefined) | inactive |
| COc1cccc2sc3ccc(NCCC4CCCN4C)cc3c(=O)c12 (centres undefined) | inactive |
| Cc1c(Cc2ccccc2)c(NCCN(C)C)n2c(nc3ccccc32)c1C#N | inactive |
| CC1CCCN(CCCNC(=O)c2cc3c(s2)-c2ccccc2OC3)C1 (centres undefined) | inactive |
| CN(C)CCNc1ncnc2c1sc1nc(N3CCCC3)c3c(c12)CC(C)(C)OC3 | inactive |
| CN(CCCNC(=O)c1cc2c(Cl)nc3ccccc3c2s1)Cc1ccccc1 | inactive |
| Cc1cc(C)c(NC(=O)Cn2nnc(C(=O)Nc3ccc(F)cc3F)c2N)c(C)c1 | inactive |
